The record followed here is the supplement of paper PMC8007513.

Where a name gives a salt, the structure may show the parent alone. ± gives the standard error. The campaign covered roughly 1,300 compounds. About 130 (10%) showed an effect of 50% or more. The list comes from a sample in which strong results are over-represented; it also holds similar structures and randomly drawn compounds.

The assay deals with Trichoderma virens ATCC 9645. Description: growth yield (OD600) with compound + IPBC relative to untreated control; higher = less growth inhibition. To be noted: compound concentration: 100 uM, IPBC concentration: 200 ng/ml. Put shortly:
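A biocide at 200 ng ml^−1 was co-applied to some wells, and library compounds were present in all test wells at 100 μM final. The wells held 100 μl of Trichoderma virens ATCC 9645 spores at 15,000 spores ml^−1 in potato dextrose broth, grown at 30 °C in 96-well plates, with OD600 read at 40 h and 72 h. Results are relative growth against the control without either agent, averaged across duplicate screens.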

For `CCN(CC)C(=O)N1CCN(C)CC1` [Diethylcarbamazine citrate] + CCCCNC(=O)OCC#CI [3-iodo-2-propynyl butylcarbamate (IPBC)], the growth yield is, setting by setting: (40 h) 83.4 ± 2.4%; (72 h) 94.1 ± 1.4%.

For the compound `CN(CCOc1ccc(CC2SC(=O)NC2=O)cc1)c1ccccn1` (configuration not stated) [Rosiglitazone Hydrochloride] + CCCCNC(=O)OCC#CI [3-iodo-2-propynyl butylcarbamate (IPBC)], the growth yield reads like this: (40 h) 76.4 ± 7.5%; (72 h) 82.6 ± 6.1%.

Take `CCCOc1ccccc1-c1nc2[nH]nnc2c(=O)[nH]1` [Zaprinast] + CCCCNC(=O)OCC#CI [3-iodo-2-propynyl butylcarbamate (IPBC)]: the growth yield runs as follows: (40 h) 87.2 ± 0.79%; (72 h) 98.7 ± 1.1%.

For `N[C@@H]1CCCCN(c2c(F)cc3c(=O)c(C(=O)O)cn(C4CC4)c3c2Cl)C1` [Besifloxacin hydrochloride] + CCCCNC(=O)OCC#CI [3-iodo-2-propynyl butylcarbamate (IPBC)], the growth yield runs as follows: (40 h) 88.5 ± 2.7%; (72 h) 88.1 ± 2.7%.

Turning to `COc1ccc(C(Cl)=C(c2ccc(OC)cc2)c2ccc(OC)cc2)cc1` [Chlorotrianisene] + CCCCNC(=O)OCC#CI [3-iodo-2-propynyl butylcarbamate (IPBC)], the growth yield (40 h) worked out at 103 ± 17% and the growth yield (72 h) was determined as 101 ± 11%.

On to `COc1ccc(C(=O)NCc2ccc(OCCN(C)C)cc2)cc1OC` [Itopride] + CCCCNC(=O)OCC#CI [3-iodo-2-propynyl butylcarbamate (IPBC)], for which the growth yield (40 h) was 107 ± 1.1% and the growth yield (72 h) worked out at 102%.

In the case of `CN(C)CCOC(c1ccccc1)c1ccccc1` [Diphenhydramine hydrochloride] + CCCCNC(=O)OCC#CI [3-iodo-2-propynyl butylcarbamate (IPBC)], the growth yield came to 87.2 ± 2.1% (40 h) and 94 ± 2.1% (72 h).

`CN(C)CCOC(=O)COc1ccc(Cl)cc1` [Meclofenoxate hydrochloride] + CCCCNC(=O)OCC#CI [3-iodo-2-propynyl butylcarbamate (IPBC)]: the growth yield was 93.2 ± 3.3% (40 h) and 96.7 ± 2.1% (72 h).

As to `CCN(CC)CCOc1ccc(C(=C(Cl)c2ccccc2)c2ccccc2)cc1` [Clomiphene citrate (Z,E)] + CCCCNC(=O)OCC#CI [3-iodo-2-propynyl butylcarbamate (IPBC)], the growth yield turned out to be 3.02 ± 0.16% (40 h) and 2.94% (72 h).

For `COc1cc(C(=O)NCc2ccc(OCCN(C)C)cc2)cc(OC)c1OC` [Trimethobenzamide hydrochloride] + CCCCNC(=O)OCC#CI [3-iodo-2-propynyl butylcarbamate (IPBC)], the growth yield runs as follows: (40 h) 90.2 ± 1.3%; (72 h) 91.3 ± 2.8%.

Regarding `CC/C(=C(\c1ccccc1)c1ccc(OCCN(C)C)cc1)c1ccccc1` [Tamoxifen citrate] + CCCCNC(=O)OCC#CI [3-iodo-2-propynyl butylcarbamate (IPBC)], the growth yield runs as follows: (40 h) 3.34 ± 0.48%; (72 h) 3.36 ± 0.63%.

`CCN(CC)CCOC(=O)C(c1ccccc1)c1ccccc1` [Adiphenine hydrochloride] + CCCCNC(=O)OCC#CI [3-iodo-2-propynyl butylcarbamate (IPBC)]: the growth yield (40 h) is 87.2 ± 1.4% and the growth yield (72 h) amounted to 92.8 ± 1.4%.

Regarding `CN(C)CCOc1ccc(/C(=C(/CCCl)c2ccccc2)c2ccccc2)cc1` [Toremifene] + CCCCNC(=O)OCC#CI [3-iodo-2-propynyl butylcarbamate (IPBC)], the growth yield reads like this: (40 h) 3.49 ± 0.95%; (72 h) 3.15 ± 0.42%.

Take `CCN(CC)CCNC(=O)c1cc(Br)c(N)cc1OC` [Bromopride] + CCCCNC(=O)OCC#CI [3-iodo-2-propynyl butylcarbamate (IPBC)]: the growth yield turned out to be 92.6 ± 14% (40 h) and 93.8 ± 7.5% (72 h).

Take `CCCOc1cc(N)ccc1C(=O)OCCN(CC)CC` [Propoxycaine hydrochloride] + CCCCNC(=O)OCC#CI [3-iodo-2-propynyl butylcarbamate (IPBC)]: the growth yield (40 h) was 86.7% and the growth yield (72 h) was found to be 88.73 ± 0.42%.

As for `CCC1(C)CC(=O)NC1=O` (configuration not stated) [Ethosuximide] + CCCCNC(=O)OCC#CI [3-iodo-2-propynyl butylcarbamate (IPBC)], the growth yield reads like this: (40 h) 94.8 ± 2.1%; (72 h) 97.85 ± 0.94%.

As to `CN1CCN(C2=Nc3ccccc3Oc3ccc(Cl)cc32)CC1` [Loxapine succinate] + CCCCNC(=O)OCC#CI [3-iodo-2-propynyl butylcarbamate (IPBC)], the growth yield is, setting by setting: (40 h) 71.8 ± 2.2%; (72 h) 91.87 ± 0.84%.

As to `CC(=O)N(CC(C)C(=O)O)c1c(I)cc(I)c(N)c1I` (configuration not stated) [Iocetamic acid] + CCCCNC(=O)OCC#CI [3-iodo-2-propynyl butylcarbamate (IPBC)], the growth yield was 107 ± 18% (40 h) and 102 ± 11% (72 h).

In the case of `C#C[C@]1(O)CC[C@H]2[C@@H]3[C@H](C)CC4=C(CCC(=O)C4)[C@H]3CC[C@@]21C` [Tibolone] + CCCCNC(=O)OCC#CI [3-iodo-2-propynyl butylcarbamate (IPBC)], the growth yield is 80.1 ± 2.9% (40 h) and 90.09 ± 0.1% (72 h).

With `Cc1ccc(-c2cc(C(F)(F)F)nn2-c2ccc(S(N)(=O)=O)cc2)cc1` [Celecoxib] + CCCCNC(=O)OCC#CI [3-iodo-2-propynyl butylcarbamate (IPBC)], the growth yield (40 h) is 57.8 ± 0.64% and the growth yield (72 h) was determined as 78.76 ± 0.73%.

For `C[C@]12CC[C@@H]3c4ccc(OC(=O)N(CCCl)CCCl)cc4CC[C@H]3[C@@H]1CC[C@@H]2O` [Estramustine] + CCCCNC(=O)OCC#CI [3-iodo-2-propynyl butylcarbamate (IPBC)], the growth yield was found to be 97.8 ± 4.5% (40 h) and 98.1 ± 4.7% (72 h).

As for `CC(C)NNC(=O)c1ccncc1` [Iproniazide phosphate] + CCCCNC(=O)OCC#CI [3-iodo-2-propynyl butylcarbamate (IPBC)], the growth yield by setting is: (40 h) 89.3 ± 0.95%; (72 h) 99 ± 0.84%.

Turning to `Oc1ccc(OCc2ccccc2)cc1` [Monobenzone] + CCCCNC(=O)OCC#CI [3-iodo-2-propynyl butylcarbamate (IPBC)], the growth yield runs as follows: (40 h) 50.7 ± 6.5%; (72 h) 63 ± 4.3%.

For the compound `CCCCOC(=O)c1ccc(O)cc1` [Butylparaben] + CCCCNC(=O)OCC#CI [3-iodo-2-propynyl butylcarbamate (IPBC)], the growth yield (40 h) stood at 27.5 ± 1.8% and the growth yield (72 h) is 46.9 ± 3.2%.

On to `CCCCN(CCCC)CCCOC(=O)c1ccc(N)cc1` [Butacaine] + CCCCNC(=O)OCC#CI [3-iodo-2-propynyl butylcarbamate (IPBC)], for which the growth yield is 106 ± 9.2% (40 h) and 105 ± 8.7% (72 h).

As to `CCCCOC(=O)c1ccc(N)cc1` [Butamben] + CCCCNC(=O)OCC#CI [3-iodo-2-propynyl butylcarbamate (IPBC)], the growth yield runs as follows: (40 h) 53.53 ± 0.16%; (72 h) 70.7 ± 3.4%.

With `NNc1nncc2ccccc12` [Hydralazine hydrochloride] + CCCCNC(=O)OCC#CI [3-iodo-2-propynyl butylcarbamate (IPBC)], the growth yield was found to be 120 ± 6.8% (40 h) and 125 ± 11% (72 h).

As to `Cc1cc(C2CCCCC2)n(O)c(=O)c1` [Ciclopirox ethanolamine] + CCCCNC(=O)OCC#CI [3-iodo-2-propynyl butylcarbamate (IPBC)], the growth yield is, setting by setting: (40 h) 3.49 ± 0.32%; (72 h) 2.83 ± 0.32%.

Consider `CCOC(=O)[C@H](CCc1ccccc1)N[C@@H](C)C(=O)N1[C@H](C(=O)O)C[C@@H]2CCC[C@@H]21` [Ramipril] + CCCCNC(=O)OCC#CI [3-iodo-2-propynyl butylcarbamate (IPBC)], for which the growth yield (40 h) was 95 ± 3.2% and the growth yield (72 h) worked out at 96 ± 3.9%.

Consider `CC1(C)O[C@@H]2C[C@H]3[C@@H]4CCC5=CC(=O)C=C[C@]5(C)[C@H]4[C@@H](O)C[C@]3(C)[C@]2(C(=O)CO)O1` [Desonide] + CCCCNC(=O)OCC#CI [3-iodo-2-propynyl butylcarbamate (IPBC)], for which the growth yield (40 h) was 107 ± 5.9% and the growth yield (72 h) is 103 ± 3.9%.

With `C[C@@H]1CC[C@H]2[C@@H](C)C(=O)O[C@@H]3O[C@@]4(C)CC[C@@H]1[C@]32OO4` [Artemisinin] + CCCCNC(=O)OCC#CI [3-iodo-2-propynyl butylcarbamate (IPBC)], the growth yield worked out at 32.4 ± 1.3% (40 h) and 76.3 ± 1.1% (72 h).

On to `CC1(C)O[C@@H]2C[C@H]3[C@@H]4CCC5=CC(=O)CC[C@]5(C)[C@@]4(F)[C@@H](O)C[C@]3(C)[C@]2(C(=O)CCl)O1` [Halcinonide] + CCCCNC(=O)OCC#CI [3-iodo-2-propynyl butylcarbamate (IPBC)], for which the growth yield was 86.9 ± 1.1% (40 h) and 91.77 ± 0.1% (72 h).

`COc1cnc(NS(=O)(=O)c2ccc(N)cc2)nc1` [Sulfameter] + CCCCNC(=O)OCC#CI [3-iodo-2-propynyl butylcarbamate (IPBC)]: the growth yield reads like this: (40 h) 101 ± 7.5%; (72 h) 101 ± 3.5%.

For the compound `Nc1nc2n[nH]nc2c(=O)[nH]1` [Azaguanine-8] + CCCCNC(=O)OCC#CI [3-iodo-2-propynyl butylcarbamate (IPBC)], the growth yield runs as follows: (40 h) 7.47 ± 1.1%; (72 h) 12.2 ± 0.21%.

In the case of `Nc1nc2c(ncn2COCCO)c(=O)[nH]1` [Acyclovir] + CCCCNC(=O)OCC#CI [3-iodo-2-propynyl butylcarbamate (IPBC)], the growth yield by setting is: (40 h) 100 ± 3.5%; (72 h) 101 ± 3.5%.

For `Nc1nc2c(ncn2COC(CO)CO)c(=O)[nH]1` [Ganciclovir] + CCCCNC(=O)OCC#CI [3-iodo-2-propynyl butylcarbamate (IPBC)], the growth yield is, setting by setting: (40 h) 99.9 ± 16%; (72 h) 98.1 ± 10%.

Regarding `CC(C)(C(=O)c1cccnc1)c1cccnc1` [Metyrapone] + CCCCNC(=O)OCC#CI [3-iodo-2-propynyl butylcarbamate (IPBC)], the growth yield (40 h) worked out at 87.5 ± 1.4% and the growth yield (72 h) was 87.68 ± 0.84%.

Take `CC(=O)OCC(=O)[C@H]1CC[C@H]2[C@@H]3CC[C@H]4C[C@H](O)CC[C@]4(C)[C@H]3C(=O)C[C@]12C` [Alfadolone acetate] + CCCCNC(=O)OCC#CI [3-iodo-2-propynyl butylcarbamate (IPBC)]: the growth yield by setting is: (40 h) 90.1 ± 8.4%; (72 h) 95.4 ± 2.9%.

Consider `C#C[C@]1(OC(C)=O)CC[C@H]2[C@@H]3CCC4=C[C@@H](OC(C)=O)CC[C@@H]4[C@H]3CC[C@@]21C` [Ethynodiol diacetate] + CCCCNC(=O)OCC#CI [3-iodo-2-propynyl butylcarbamate (IPBC)], for which the growth yield runs as follows: (40 h) 80.21 ± 0.16%; (72 h) 92 ± 1.8%.

As for `Cc1cc2c(cc1S(N)(=O)=O)S(=O)(=O)CCC2` [Meticrane] + CCCCNC(=O)OCC#CI [3-iodo-2-propynyl butylcarbamate (IPBC)], the growth yield (40 h) is 91.8 ± 6.7% and the growth yield (72 h) was 91.7 ± 3.8%.

Turning to `COc1ccc2c(c1)c(CC(=O)OCC(=O)O)c(C)n2C(=O)c1ccc(Cl)cc1` [Acemetacin] + CCCCNC(=O)OCC#CI [3-iodo-2-propynyl butylcarbamate (IPBC)], the growth yield turned out to be 74.18 ± 0.16% (40 h) and 84.11 ± 0.21% (72 h).
